The text below walks through data of PubChem BioAssay AID1850 (Southern Research Specialized Biocontainment Screening …, 2009).

What is called inhibition is the drop in the measured response relative to a control, in per cent.

Structures are written as SMILES. In all, about 310,000 compounds went through this assay and about 1,000 (0.32%) were called active. How the calls were made is not given here. Only a sample is shown. Results with a measured potency or affinity are listed apart.

This assay in a line: Inhibition of PhoP regulon, Salmonella typhi GFP reporter cells, confirmation, 4 h (AID 1850).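 Further: 0% = induced wells with vehicle and 100% = uninduced wells.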 The note with it: Salmonella Typhi PhoP-promoter GFP reporter, fluorescence, at 50 µM, stronger effect = higher value.
As for `c1ccc(C[C@H]2CNCCN2CC2(c3ccccc3)CC2)cc1`, the inhibition was -6.5% (inactive). With `Cc1cc2oc(C(=O)NCc3ccccc3)cc(=O)c2cc1C` the figure was -12.8% (inactive); with `CC1=NNC(=O)/C1=C\c1cn(-c2ccccc2)nc1-c1ccccc1`, 10.4% (inactive); with `CC1=C(C(=O)Nc2ccc(C)cc2C)C(c2cccs2)NC(=S)N1` (stereo not drawn), 2.73% (inactive). With `O=C(Nc1ccc(Cl)cc1)N1CCCN(Cc2ccc(F)cc2)C1` the figure was 0.26% (inactive). For the compound `O=C(Nc1ccccc1)N1CCCN(Cc2ccccc2F)C1`, the inhibition is 14% (inactive). To `CC1CN(c2oc(-c3ccco3)nc2C#N)CC(C)O1` (stereo not drawn) belongs 6.8% (inactive). With `C/C(=N\N=C(N)N)c1cccc(Cl)c1` the figure was 9.67% (inactive). To `C/C(=N\N=C(N)N)c1ccc(Cl)cc1` belongs -0.0633% (inactive); to `O=C(CNS(=O)(=O)c1ccccc1)N1CCc2ccccc2C1`, -1% (inactive). As for `Cn1c(=O)c2c(nc(NCC3CCCO3)n2Cc2cccc(Br)c2)n(C)c1=O` (stereo not drawn), the inhibition is 2.34% (inactive). Take `CN(C)S(=O)(=O)N1CCN(c2ccc([N+](=O)[O-])c(NC3CC3)c2)CC1`: the inhibition is -5.83% (inactive). With `NC(=O)C[n+]1ccc(/C=N/O)cc1`, the inhibition was -7.01% (inactive). Take `CCCCCCCCCC[n+]1cccc(C(=O)N(CC)CC)c1`: the inhibition was 8.08% (inactive). With `CCCCCCCC[n+]1cccc(C(=O)N(CC)CC)c1` the figure was -7.45% (inactive); with `CC(C)(C)C(=O)C[n+]1ccc(C(N)=O)cc1`, -7.77% (inactive).

With `CCN(CC)C(=O)C[n+]1ccc(C(N)=O)cc1`, the inhibition is -3.67% (inactive). With `CN(C)C(=O)C[n+]1ccc(/C=N/O)cc1` the figure was -5.57% (inactive).

As for `O=C(c1ccc(F)cc1)N1CCN(C2CC3CCC2C3)CC1` (stereo not drawn), the inhibition is -3.63% (inactive). `O=C(Nc1ccc2ccccc2n1)c1ccccc1Br`: the inhibition is -4.26% (inactive). Take `CCC(C)NC(=O)CCC(=O)NNc1nc2ccccc2c2nc(C)nn12` (stereo not drawn): the inhibition was 10.9% (inactive). To `CCn1cc(NC(=O)CCl)c(C)n1` belongs -1.91% (inactive).

Take `CC(C)(C)OC(=O)N1CCC(c2c(C(=O)NCC3CCN(C4CCCC4)C3)cnn2-c2ccccc2)CC1` (stereo not drawn): the inhibition was 4.93% (inactive). `Oc1ccc(/C=N/Nc2nccnc2Cl)cc1`: the inhibition is -3.22% (inactive). With `Oc1ccccc1/C=N/Nc1nccnc1Cl` the figure was -1.82% (inactive). As for `O=C(COc1ccc(Br)cc1)N(Cc1ccccc1)c1ccccn1`, the inhibition is 12.3% (inactive). As for `COc1ccc(NC(=O)CSCC(=O)N(C)CC(=O)Nc2ccc(Cl)c(C(F)(F)F)c2)cc1`, the inhibition was 5.95% (inactive). Turning to `O=C(CCN1C(=O)c2ccccc2S1(=O)=O)N1CCN(c2cccc(Cl)c2)CC1`, the inhibition was 0.17% (inactive).
